This is a sample that favours compounds with a hit; in the whole collection about 5.8% have one here.
MCF10A rerep: DNA re-replication induction in MCF 10a cells. MCF 10A DNA re-replication, Hoechst nuclear intensity, 48 h. Potency, µM (highest dose often 46.1 µM), for inactives: at the top dose activity, positive = re-replication, most hits filed as activators. 350,000 compounds, 2.9% hits; also: % of control where 0% means no effect; nearly all actives have a fitted effect of over 50% in size
KB-3-1 cytotox: KB-3-1 parental cell cytotoxicity | AID 1347075 | 400,000 compounds, 1.4% hits | Potency, µM (series often up to 46.1 µM), actives largely listed as cytotoxic | KB-3-1 viability, CellTiter-Glo ATP luminescence, 72 h; also: % is scaled to controls: 0 for no effect and ±100 for the full control effect; nearly all actives have a fitted effect of over 60% in size
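Cytotoxicity measured as CellTiter-Glo luminescence after 72 h at 37 C. Compound titrations were pinned onto drug-naive KB-3-1 parental adenocarcinoma cells grown in DMEM with 10% FBS, and normalized data fitted to concentration-response curves.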
SW480 rerep: induces DNA re-replication in SW480 colon adenocarcinoma cells; SW480 DNA re-replication, Hoechst DNA content imaging, 48 h; Potency, µM (highest dose often 46.1 µM), for inactives: top-dose re-replication activation, usual class: activators; 340,000 compounds, 1.8% hits; also: % of control where 0% means no effect; nearly all actives have a fitted effect of over 55% in size
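Cells (250 per well) received 23 nL compound or DMSO by pin tool and were kept 48 hr at 37 C, 5% CO2. Nuclei were then stained with Hoechst for 40 min and scanned for DNA content.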
KB-V1 MDR tox: kills drug-selected multidrug resistant KB-V1 cells. 400,000 compounds, 3.4% hits. KB-V1 MDR cells viability, CellTiter-Glo, 72 h. Potency, µM (doses to about 46.1 µM), most hits filed as cytotoxic; also: % is scaled to controls: 0 for no effect and ±100 for the full control effect; nearly all actives have a fitted effect of over 60% in size
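Following 72 h at 37 degrees C with compound, KB-V1 cell viability was read by CellTiter-Glo luminescence, medium being phenol-red-free DMEM plus 10% FBS; concentration-response parameters came from normalized, curve-fitted qHTS data.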
ALOX12 inh: blocks human arachidonate 12S-lipoxygenase; P18054; purified 12hLO, xylenol orange hydroperoxide absorbance; Potency, µM (series often up to 108 µM), for the others: top-dose activity change, negative = inhibition, actives largely listed as inhibitors; 580,000 compounds, 1.1% hits; AID 1671190; also: % is scaled to controls: 0 for no effect and ±100 for the full control effect
Target sequence (P18054 whole entry, looked up): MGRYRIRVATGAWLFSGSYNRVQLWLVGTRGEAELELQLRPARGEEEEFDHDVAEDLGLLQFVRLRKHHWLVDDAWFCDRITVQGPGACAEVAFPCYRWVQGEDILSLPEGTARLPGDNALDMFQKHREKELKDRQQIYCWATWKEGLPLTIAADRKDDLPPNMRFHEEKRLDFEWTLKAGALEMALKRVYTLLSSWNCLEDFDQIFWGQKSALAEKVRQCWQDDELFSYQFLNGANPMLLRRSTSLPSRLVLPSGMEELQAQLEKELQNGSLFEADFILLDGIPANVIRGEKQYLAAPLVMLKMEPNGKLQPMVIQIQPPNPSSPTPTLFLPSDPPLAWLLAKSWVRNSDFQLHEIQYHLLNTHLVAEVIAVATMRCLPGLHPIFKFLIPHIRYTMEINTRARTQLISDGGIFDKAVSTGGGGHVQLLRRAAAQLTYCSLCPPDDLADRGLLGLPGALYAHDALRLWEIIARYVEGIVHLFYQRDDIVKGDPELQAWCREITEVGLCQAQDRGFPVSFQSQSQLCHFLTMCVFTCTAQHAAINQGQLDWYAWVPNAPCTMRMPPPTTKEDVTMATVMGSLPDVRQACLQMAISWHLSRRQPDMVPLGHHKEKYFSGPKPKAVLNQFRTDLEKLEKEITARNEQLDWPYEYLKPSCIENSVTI
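Purified human 12hLO at 150 nM in 25 mM Hepes, 0.01% Triton X-100, pH 7.0, preincubated 15 min at room temperature with compound. Reaction started with 40 uM arachidonic acid, 30 min at room temperature. Hydroperoxide measured by Fe-xylenol orange, 573/405 nm absorbance ratio.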
PINK1 expr mod: changes PINK1 expression; PINK1 immunofluorescence, high-content cytometry, 24 h; 410,000 compounds, 0.2% hits; Potency, µM (top dose mostly 76.6 µM), without a hit: at the top dose activation (PINK1 increase), usual class: activators; active = well fitted activation curve with a large enough effect; inconclusive = small, poorly fitted or top-dose-only effect; cell line not stated here; also: % of control where 0% means no effect; nearly all actives have a fitted effect of over 65% in size
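Readout is PINK1 immunofluorescence, quantified alongside mitochondrial, cell and nuclear markers by laser-scanning microplate cytometry. Cells from a stable line were exposed to compound titrations (5 concentrations) for 24 hours, with CCCP controls.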
* hit, by the source's call; i = inactive; ? = inconclusive; · = no result shown; ! = not confirmed by another sample; [ ] = dose if it differs, or a comment. Unless noted, calls follow the shape of the dose curve; as a rule, active = well fitted curve in the direction sought with a large enough effect; inconclusive = small, poorly fitted or top-dose-only effect, or another doubt; inactive = no such curve, though single readings can be large; an effect the other way counts as inactive or inconclusive. Potency is read from the fitted curve at half-maximal effect.

SMILES	MCF10A rerep	KB-3-1 cytotox	SW480 rerep	KB-V1 MDR tox	ALOX12 inh	PINK1 expr mod
COc1ccc(CNC(=O)/C=C/c2ccc3[nH]cc(CCN(C)C)c3c2)cc1	7%	i	3.2µM*	i	-28%	1%
COCc1nnc2n1CCC(NC(=O)c1nn(C)c3ccccc13)CC2 (configuration not stated)	·	·	·	·	45%	·
O=P(Oc1ccccc1)(Oc1ccccc1)C(Nc1ccccc1)c1ccccc1 (configuration not stated)	?	?	18%	13µM*	9%	1%
Cc1ccc(C(=O)Nc2ccccc2)cc1S(=O)(=O)N1CCCC1	·	?	·	15µM*	-4%	1%
COc1ccc(-n2c(C)nc3cc(C(=O)N4CCC5(CC4)OCCO5)ccc32)cc1	?	?	?	?	0%	9%
Cc1oc(-c2cccs2)nc1CC(=O)N1CCN(CC(=O)N2CCCCC2)CC1	·	·	·	·	8%	·
Cc1c(C(=O)Cn2c(C)nc3ccccc32)c2ccccc2n1C	·	·	·	·	1%	·
Fc1cccc(CC2CCOC3(CCNCC3)C2)c1 (configuration not stated)	·	·	·	·	21%	·
O=Cc1c(C(=O)O)n(Cc2ccc(Cl)cc2)c2ccccc12	21%	i	-4%	i	11µM*	1%
COc1ccc(S(=O)(=O)Nc2ccccc2OC)cc1N=Nc1c(O)[nH]c(=S)[nH]c1=O	21µM*	i	9%	i	-31%	?
CN(C)P(=NC(=S)c1cccn1C)(N(C)C)N(C)C	0%	i	1%	i	40µM*	-4%[38.3 µM]
CC12CCC3c4ccc(OP(=O)(N5CC5)N5CC5)cc4CCC3C1CCC2=O (configuration not stated)	?	i	3%	?	24%	0%
O=C(Nc1ccc2n(c1=O)C[C@H]1C[C@@H]2CN(CC2CCCCC2)C1)C1CCCCC1	·	·	·	·	3%[176 µM]	·
O=C(Nc1cccc(C(F)(F)F)c1)c1cccn(Cc2ccc3c(c2)OC(F)(F)O3)c1=O	?	i	-2%	i	-28%	15%
CCOc1ccc(N2C(=O)/C(=C/c3ccco3)C(=O)NC2=S)cc1	3%	i	?	i	·	2%
C[C@]12CC[C@H]3[C@@H](CCC4=CC(=O)CC[C@@]43C)[C@@H]1CC[C@@H]2O	7%	10µM*	-10%	3.7µM*	1%	-1%
O=C1C=C(N2CC2)c2ccccc2C1=O	·	21µM*	·	i	?	-1%
C/C=C/c1ccc(OCC(=O)N2CCN(CCOc3ccccc3)CC2)c(OC)c1	·	·	·	·	2%	·
COc1ccc(S(=O)(=O)NC[C@H]2C[C@@H]3CCN2C[C@@H]3CN2CCC(Cc3ccccc3)CC2)cc1	·	·	·	·	20µM*	·
C[C@H](O)[C@H]1CC[C@H]2[C@@H]3CCC4=CC(=O)CC[C@]4(C)[C@H]3CC[C@]12C	?	i	-13%	15µM*	-5%	1%
COC(=O)C1=C(c2ccc(F)cc2F)C[C@@H]2CC[C@H]1N2C(=O)N1CCC(O)(c2ccc(Cl)cc2)CC1	7.3µM*	?	-1%	i	-15%	?
O=C1CC23c4ccccc4N4C(=O)CC5OCC=C6CN1C2CC6C5C43 (configuration not stated)	1%	i	0%	15µM*	3%	-4%
O=C(O)C1=NOC2CN(Cc3cccc(Br)n3)CC12 (configuration not stated)	·	·	·	·	-17%[6.33 µM]	·
Cc1nn(-c2ncnc3nc[nH]c23)c2c1C(c1c(Cl)cccc1Cl)SCC(=O)N2 (configuration not stated)	·	·	·	·	15%	·
CCCc1c(-c2ccccc2F)ncn1CCc1ccccc1OC	·	?	·	16µM*	?	?
SMILES	MCF10A rerep	KB-3-1 cytotox	SW480 rerep	KB-V1 MDR tox	ALOX12 inh	PINK1 expr mod
CCC(CC)c1cc([C@H]2CN3CC[C@H]2C[C@@H]3CNC2CCN(C(C)=O)CC2)nc(-c2ccncc2)n1	·	·	·	·	97%	·
Cc1ccc(NP(=O)(Oc2ccccc2F)Oc2ccccc2F)cc1	18µM*	i	?	?	-18%	-2%[38.3 µM]
COC(=O)C1=C(c2ccc(F)cc2F)C[C@@H]2CC[C@H]1N2C(=O)N1CCCC1	16%	i	-4%	i	-3%	0%
NC(Cc1ccc(O)cc1)C(=O)NN=Cc1ccc(N(CCCl)CCCl)cc1 (configuration not stated)	22%	i	?	i	6%	-6%
Cc1cc2c(C(C)C)c(O)c(O)c(C=O)c2c(O)c1-c1c(C)cc2c(C(C)C)c(O)c(O)c(C=O)c2c1O	?	1.5µM*	13µM*!	?	1.1µM*!	?
C[n+]1ccc(-c2ccncc2)cc1	3%	i	-16%	i	13µM*	13%[38.3 µM]
COC(=O)C1=C(c2ccc(-c3ccccc3)c(F)c2)C[C@@H]2CC[C@H]1N2C(=O)NCCOc1ccccc1Cl	1%	?	?	21µM*	5%	0%
COC(=O)C1=C(c2ccc(-c3ccccc3)c(F)c2)C[C@@H]2CC[C@H]1N2C(=O)NCc1ccco1	21µM*	?	26%	i	-14%	3%
Nc1ccc2ccc3cccc[n+]3c2c1	1%	?	2.9µM*	i	?	3%
COCc1cn(C[C@H]2C[C@@H]3CCN2C[C@@H]3C(=O)NCc2ccccc2)nn1	·	·	·	·	12%[176 µM]	·
N/C(=N\N=C\c1ccccc1F)N[N+](=O)[O-]	·	·	·	·	-11%	·

High-throughput results: PubChem BioAssay, National Center for Advancing Translational Sciences (NCATS)
